# Reference: PubChem BioAssay AID2104 (National Center for Advancing Translational Sciences (NCATS), 2009)
# Inconclusive results are not listed. Active and inactive are the calls of the source. Calls come from the whole dose curve.
# Target: Thyrotropin receptor (Homo sapiens) (UniProt P16473)
# Experiment: Secondary Concentration-Response Assay for Agonists of the Thyroid Stimulating Hormone Receptor: ELISA Activity Detection
# Details: HEK293-TSHR cells, cAMP ELISA luminescence, 1 h
# Excerpt: NIH Chemical Genomics Center [NCGC] NIH Molecular Libraries Screening Centers Network [MLSCN] MLSCN Grant: 1 X01 MH080680-01 PI Name: Dr. Marvin Gershengorn, NIH NCGC Assay Overview: Confirmation of Thyroid Stimulating Hormone Receptor Agonists TSH is an alpha/beta heterodimeric glycoprotein hormone secreted from the anterior pituitary gland which belongs to the glycoprotein hormone family. The actions of TSH are mediated by a seven-transmembrane receptor, which upon TSH binding couples preferentially to the G-alpha (s) protein (Gs), resulting in activation of adenylate cyclase and increase in cyclic adenosine 3', 5' monophosphate (cAMP). The TSH receptor (THSR) is mainly expressed in thyroid follicular cells and regulates their growth and function. Recombinant TSH is used to activate TSHR in patients with thyroid cancer receiving thyroid hormone suppression therapy and to screen for residual tumor after surgery, but it is expensive and must be administered intramuscularly. An orally active small molecule TSHR agonist would serve as an invaluable research tool for studying TSHR pharmacology and physiology, and would have multiple advantages in therapeutic settings. However, no selective small molecule agonist of the TSH receptor exists, and no small molecule screen for TSHR agonists has ever been reported. A confirmatory assay of putative TSHR agonists was conducted on a HEK 293 cell line stably expressing the TSHR, using an orthogonal detection technology to measure cAMP stimulation: an ELISA based cAMP competition assay using cAMP-Screen Direct System (Applied Biosystems, Foster City , CA).
# NCGC Assay Protocol Summary: HEK 293 cells expressing TSHR were cultured for 24 h before incubation for 1 h in serum-free DMEM containing 1 mM 3-isobutyl-1-methylxanthine (IBMX) (SIGMA) and small molecule ligands in a humidified 5% CO2 incubator at 37C. Following aspiration of the medium, cells were lysed using lysis buffer of the cAMP-Screen DirectTM System (Applied Biosystems). The cAMP content of the cell lysate was determined using the method described in the manufacturer#s protocol. An enzyme substrate with a luminescent enhancer generates glow light emission kinetics. Light signal intensity, which is inversely proportional to the cAMP level in the sample, is measured in a luminometer (Perkin Elmer, 1420 Multilabel, Victor 3) for 3 seconds/well 30 min after substrate addition. Potencies (i.e., EC50) of the ligands were obtained from dose-response curves by data analysis with GraphPad Prism 4 software for Windows.
# Sequence of Thyrotropin receptor (Homo sapiens) (P16473 whole entry, looked up): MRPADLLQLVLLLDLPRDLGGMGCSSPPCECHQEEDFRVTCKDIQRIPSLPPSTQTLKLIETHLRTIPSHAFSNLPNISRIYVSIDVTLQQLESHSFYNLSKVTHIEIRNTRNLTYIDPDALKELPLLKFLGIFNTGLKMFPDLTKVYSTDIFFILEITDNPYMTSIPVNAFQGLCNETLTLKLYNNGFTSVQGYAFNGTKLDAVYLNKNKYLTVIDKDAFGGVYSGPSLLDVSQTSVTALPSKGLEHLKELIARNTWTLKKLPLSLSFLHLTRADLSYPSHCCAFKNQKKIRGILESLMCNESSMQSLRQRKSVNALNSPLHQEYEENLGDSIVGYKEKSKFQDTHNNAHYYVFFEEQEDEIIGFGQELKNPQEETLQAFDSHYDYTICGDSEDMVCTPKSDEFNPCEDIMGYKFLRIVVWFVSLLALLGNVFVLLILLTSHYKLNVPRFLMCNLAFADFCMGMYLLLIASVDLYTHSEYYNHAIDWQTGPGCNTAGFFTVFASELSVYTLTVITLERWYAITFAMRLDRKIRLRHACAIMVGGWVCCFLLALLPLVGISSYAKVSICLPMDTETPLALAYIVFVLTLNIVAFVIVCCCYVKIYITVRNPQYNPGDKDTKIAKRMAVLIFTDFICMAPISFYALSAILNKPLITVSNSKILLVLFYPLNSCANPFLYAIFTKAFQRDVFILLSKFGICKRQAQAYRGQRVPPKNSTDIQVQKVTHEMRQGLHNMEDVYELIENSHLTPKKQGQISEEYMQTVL
Structure (SMILES),outcome,Potency
COc1ccc(C2Nc3ccccc3C(=O)N2Cc2ccco2)cc1COc1ccccc1 (stereo unspecified),inactive,–
COc1ccc(-c2nc3ccccc3c(=O)n2Cc2ccccc2)cc1COc1ccc(NC(C)=O)cc1,–,960 nM (active)
COc1ccc(C2Nc3cccc(O)c3C(=O)N2Cc2ccccc2)cc1 (stereo unspecified),inactive,–
COc1ccc(C2Nc3cccc(O)c3C(=O)N2Cc2ccccc2)cc1COc1ccc(NC(C)=O)cc1 (stereo unspecified),–,90 nM (active)
COc1ccc(C2Nc3ccccc3C(=O)N2CCO)cc1COc1ccc(NC(C)=O)cc1 (stereo unspecified),inactive,–
COc1ccc(-c2nc3ccccc3c(=O)n2Cc2ccco2)cc1COc1ccc(NC(C)=O)cc1,–,930 nM (active)
COc1ccc(C2Nc3ccccc3C(=O)N2CCc2ccccc2)cc1COc1ccc(NC(C)=O)cc1 (stereo unspecified),–,430 nM (active)
COc1ccc(C2Nc3ccccc3C(=O)N2Cc2ccccc2)cc1COc1ccc(C#N)cc1 (stereo unspecified),inactive,–
COc1ccc(C2Nc3cccc(NS(C)(=O)=O)c3C(=O)N2Cc2ccccc2)cc1COc1ccc(NC(C)=O)cc1 (stereo unspecified),–,980 nM (active)
COCc1cc(C2Nc3ccccc3C(=O)N2Cc2ccccc2)ccc1OC (stereo unspecified),inactive,–
COc1ccc(C2Nc3ccccc3C(=O)N2CCCN(C)C)cc1COc1ccc(NC(C)=O)cc1 (stereo unspecified),inactive,–
COc1ccc(C2Nc3cccc(F)c3C(=O)N2Cc2ccccc2)cc1COc1ccc(NC(C)=O)cc1 (stereo unspecified),–,280 nM (active)
O=C1c2ccccc2NC(c2ccccc2)N1Cc1ccco1 (stereo unspecified),inactive,–
COc1ccc(-c2nc3cccc(O)c3c(=O)n2Cc2ccccc2)cc1COc1ccc(NC(C)=O)cc1,–,550 nM (active)
CCCCN1C(=O)c2ccccc2NC1c1ccc(OC)c(COc2ccc(NC(C)=O)cc2)c1 (stereo unspecified),–,830 nM (active)
COc1ccc(C2Nc3ccccc3C(=O)N2Cc2ccccc2)cc1CSc1ccc(NC(C)=O)cc1 (stereo unspecified),–,80 nM (active)
COc1ccc(C2Nc3cccc(O)c3C(=O)N2Cc2ccccc2)cc1CSc1ccc(NC(C)=O)cc1 (stereo unspecified),–,18 nM (active)
COc1ccc(C2NC(=O)c3ccccc3N2)cc1COc1ccc(NC(C)=O)cc1 (stereo unspecified),inactive,–
COc1ccc(C2Nc3ccc(O)cc3C(=O)N2Cc2ccccc2)cc1COc1ccc(NC(C)=O)cc1 (stereo unspecified),–,330 nM (active)
COc1ccc(C2Nc3ccccc3C(=O)N2Cc2ccccc2)cc1COc1cccc(F)c1 (stereo unspecified),inactive,–
COc1ccc(C2Nc3ccccc3C(=O)N2Cc2ccccc2)cc1COc1ccc(NC(C)=O)cc1 (stereo unspecified),–,290 nM (active)
